Reference: the supplement of paper PMC6555819

Each sequence was assayed on LXRa homodimer (NR concentration 270 nM) (assay: PBM binding z-score (relative to random genomic background probes); higher = stronger binding; sequences stand for … in GC…GCGATTGACAGCGTAGAATGAAGG).
Procedure, shortened: (§1)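 Antibodies against each partner of ligand-free nuclear receptor dimers (one per run) detected binding on custom Agilent 4×180K protein-binding microarrays after 1 h incubation. The double-stranded probes had 34-nt variable regions carrying direct-repeat seeds, single-nucleotide variants, half-site ablations and random human genomic background sequences. Binding z-scores, from regression-normalized fluorescence, use the random background probes as reference.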

Sequence | PBM binding z-score
CCAACTAGGTCAGAACAGGACAGTGAAGGATGAT | 0.28
CATACAGGGTCAGCTAGGCCAGAGAAGGGACGGC | -0.0685
TGAATGACGTTATAAGATCAGGGAACGTTGCAAA | -0.351
ATCTCTCGGTAACCAAGTTCAGTGAATGCCGAAC | 1.33
CCTAGCAGGCCAATCTGGGTCACCCAAGGCTTGA | -0.385
GCTTGTCGATCAAGGTTAAGAAAGACTAAGCTAA | -0.687
ATATGTAGGTTAAGGGTCACTCAGGTTGGTTCGC | 1.96
GCTGCTAGGTTAGGTTGGTCAGCTAACGGGTACG | -0.358
ATCGAAAGGTCGACGAGGTGAGTGTACACCGTTT | 0.236
CAAACTAGGTCACGAAAGGTCAAGGTCGAATGAC | 6.86
TAGCCTAGGTCAGATGGGGCCAGTATACGCTATA | -0.0271
ATCGCAAGGTCGTGAGGTGAGTATACAGAAAGGC | -0.0908
TAGCATAGGTCATGGGCCAGTATACCACGCGAAC | 0.897
TCTGCTAGGTCAGCTGGTCAGCTAACGAGCTGCC | -1.11
GCTGTTAGGTCAGGTTGGTCAGCTAACGGGTACG | -0.132
TCGGCTAGGTCAGTTGGTCAGCTAACGAGCTGCC | -0.132
CCCATTAGTTGACCATAAGGGCAACCGAAGCTCG | 0.582
TAGCTTAGGTCATTGGGCCAGTATAGTACGCATC | 1.12
CCTTACGGGGCACTGACAGGTTATAGCATTTGGA | -0.267
TCGAGTAGGTTACCGATGGGGCATTCAGCTTTCT | -0.358

Sequence | PBM binding z-score
TCTATTAGTTGATTAGGGCATCCGAAACAGCGGA | 0.192
TCTGCTAGGTCGGTTGGTCAGCTAACGAGCTGCC | -0.834
CGAACTAGGTCAGAACATGACAGTGAAGGATGAT | -0.0558
TTACCAAGGTGAGCCGAGGTCGTTGATCCAACTC | -0.48
CAAACTAGGTCACCGGAAGGTCAACGTCCGCATG | 4.21
CCTACTGGGCCACGAAAAGTCATTGATTCAGTGA | -0.286
AATACAGGGTCATCGTAGACCAGAGTACGCACAG | 2.19
CCTTACGGGTCACTCCAGGCTATAGCATCGGAGT | -0.324
CCACACAGGTGAAAGGTAACTCAGTCTGGTACGC | 0.186
TCCGACAGGTGAAGGTAACTCAGGTACGCAGTCG | -0.467
ATCGATAGGTCGACGAGGTGAGTATACACCGTTT | -0.525
TAGCCTAGGTCATGCAGGCCAGTATAGTGTCGGC | 0.151
CGTCCAACGTCAGAGAGGTCAGTGAATGCCGAGT | 0.849
CCCTACGGGTCACTGACAGGTTATAGCATTTGGA | 0.501
AGAATGAGGTTACCAAACATCAGGGAAACGCTTG | -0.389
CCTACTGGGCCATTCAGAGGTGATTGATCATATG | -0.239
CCTACCAGGCCAGGGTCACTCAAGCATTTCGCTT | -0.206
CGAACTAGGTCATCCAGGACAATGAATACATTGA | 0.73
ACTAGTTGGTGAGCTGAGGTCACACACAATTCGG | 1.5
CGTCCAAGCTCAAAGGTCAGTGAAGAGATGACGG | 0.546

What follows are sequences tested on LXRb:RXRa (NR concentration 270 nM, RXRa partner concentration 90 nM) in the same assay as above.
Procedure, shortened: as §1

Sequence | PBM binding z-score
CCAACTAGGTCAGAACAGGACAGTGAAGGATGAT | 0.911
CATACAGGGTCAGCTAGGCCAGAGAAGGGACGGC | 2.27
TGAATGACGTTATAAGATCAGGGAACGTTGCAAA | -0.274
ATCTCTCGGTAACCAAGTTCAGTGAATGCCGAAC | 0.672
CCTAGCAGGCCAATCTGGGTCACCCAAGGCTTGA | 0.427
GCTTGTCGATCAAGGTTAAGAAAGACTAAGCTAA | 0.589
ATATGTAGGTTAAGGGTCACTCAGGTTGGTTCGC | 4.27
GCTGCTAGGTTAGGTTGGTCAGCTAACGGGTACG | -0.526
ATCGAAAGGTCGACGAGGTGAGTGTACACCGTTT | 2.78
CAAACTAGGTCACGAAAGGTCAAGGTCGAATGAC | 6.75
TAGCCTAGGTCAGATGGGGCCAGTATACGCTATA | 1.38
ATCGCAAGGTCGTGAGGTGAGTATACAGAAAGGC | 1.6
TAGCATAGGTCATGGGCCAGTATACCACGCGAAC | 4.03
TCTGCTAGGTCAGCTGGTCAGCTAACGAGCTGCC | 0.287
GCTGTTAGGTCAGGTTGGTCAGCTAACGGGTACG | 1.04
TCGGCTAGGTCAGTTGGTCAGCTAACGAGCTGCC | 0.27
CCCATTAGTTGACCATAAGGGCAACCGAAGCTCG | 0.755
TAGCTTAGGTCATTGGGCCAGTATAGTACGCATC | 2.62
CCTTACGGGGCACTGACAGGTTATAGCATTTGGA | 0.0491
TCGAGTAGGTTACCGATGGGGCATTCAGCTTTCT | 0.678

Sequence | PBM binding z-score
TCTATTAGTTGATTAGGGCATCCGAAACAGCGGA | 0.397
TCTGCTAGGTCGGTTGGTCAGCTAACGAGCTGCC | -0.284
CGAACTAGGTCAGAACATGACAGTGAAGGATGAT | 0.426
TTACCAAGGTGAGCCGAGGTCGTTGATCCAACTC | 1.11
CAAACTAGGTCACCGGAAGGTCAACGTCCGCATG | 4.6
CCTACTGGGCCACGAAAAGTCATTGATTCAGTGA | -0.375
AATACAGGGTCATCGTAGACCAGAGTACGCACAG | 4.4
CCTTACGGGTCACTCCAGGCTATAGCATCGGAGT | 2.91
CCACACAGGTGAAAGGTAACTCAGTCTGGTACGC | 1.15
TCCGACAGGTGAAGGTAACTCAGGTACGCAGTCG | 0.558
ATCGATAGGTCGACGAGGTGAGTATACACCGTTT | 0.484
TAGCCTAGGTCATGCAGGCCAGTATAGTGTCGGC | 1.7
CGTCCAACGTCAGAGAGGTCAGTGAATGCCGAGT | 1.75
CCCTACGGGTCACTGACAGGTTATAGCATTTGGA | 3.53
AGAATGAGGTTACCAAACATCAGGGAAACGCTTG | 1.31
CCTACTGGGCCATTCAGAGGTGATTGATCATATG | -0.138
CCTACCAGGCCAGGGTCACTCAAGCATTTCGCTT | 2.18
CGAACTAGGTCATCCAGGACAATGAATACATTGA | 2.14
ACTAGTTGGTGAGCTGAGGTCACACACAATTCGG | 2.85
CGTCCAAGCTCAAAGGTCAGTGAAGAGATGACGG | 2.8
